The values that follow come from PubChem BioAssay AID2314 (National Center for Advancing Translational Sciences (NCATS), 2010).

Molecules are shown by their SMILES. Screen size: about 300,000 compounds; about 37,000 (12%) were called active. No stated cut-off is given here; in the data, active means max response mostly above about 13% (no sharp cut-off); inactive means mostly below about 14%. The entries come from a sample that favours actives as a whole.

The assay is described as follows: Cycloheximide Counterscreen for Small Molecule Inhibitors of Shiga Toxin. Further: read at 38.3 µM for the half of the compounds with a filed dose; 0% is about no effect. Particulars: cell reporter, cycloheximide protein synthesis inhibition counterscreen; hits give high values.
With `Cn1c(=O)c2c(-c3cccc(Br)c3)c(C#N)c(N)nc2n(C)c1=O`, the max response is 1.41% (inactive).
Consider `Cc1ccc(NC(=O)CSc2cccc3cccnc23)c(C)c1`, for which the max response is 21% (inactive).
With `CC(=O)Nc1cccc([N+](=O)[O-])c1`, the max response was 5.16% (inactive).
Consider `COc1ccc(NC(=O)N2CCC(Cc3ccccc3)CC2)cc1`, for which the max response is 19.5% (active).
For `Cc1ccc(C)c(C(=O)N2CCC(n3nccc3NC(=O)C3CC3)CC2)c1`, the max response is -2.23% (inactive).
On to `CCn1nnnc1SCC(=O)c1ccc(C)cc1C`, for which the max response is 56.3% (active).
Consider `Cc1cccc(NC(=S)NCCc2ccc(Cl)cc2)c1C`, for which the max response was 17.3% (active).
Turning to `COC(=O)C(C)Oc1ccc2c(c1)O/C(=C\c1cccc(Br)c1)C2=O` (stereo unspecified), the max response was 1.99% (inactive).
For `Cc1ccc(C(=O)OCc2nc(N)nc(Nc3ccccc3C)n2)cc1`, the max response is -0.878% (inactive).
With `CCc1ccc(CNC(=O)C2CCN(c3nnc(C)c4c(C)n(-c5ccc(C)cc5)nc34)CC2)cc1`, the max response is -4.27% (inactive).
`CC(Sc1nnnn1C)C(=O)NC(=O)NC1CCCCC1` (stereo unspecified): the max response was 0.707% (inactive).
In the case of `CSc1c(SCc2ccccc2)cnn(Cc2ccccc2)c1=O` it was 5.89% (inactive); in that of `Cn1ncc2c(N3CCCCC3)nc(NCCCO)nc21`, -5.17% (inactive); in that of `S=c1[nH]nc(-c2cc(-c3ccsc3)n[nH]2)n1-c1ccccc1`, 6.52% (inactive).
Consider `COc1cc(SC)ccc1C(=O)NCCOc1ccccc1Cl`, for which the max response is 57.7% (active).
In the case of `Cc1c(CN2CCC(n3nccc3NC(=O)CCc3ccccc3)CC2)cnn1C` it was 0.463% (inactive).
With `COc1ccc(C2/C(=C(/O)c3ccccc3)C(=O)C(=O)N2C)c(OC)c1` (stereo unspecified), the max response is 5.88% (inactive).
In the case of `N#CC1(NC(=O)COC(=O)CCN=C2NS(=O)(=O)c3ccccc32)CCCCC1` it was -3.22% (inactive); in that of `C=CCOc1ccccc1/C=N/NC(=O)Cc1ccccc1`, 9.84% (inactive); in that of `CCOc1ccc(NC(=O)Nc2cc(C)on2)cc1`, 43.6% (active).
Take `CCOCCCNC(=O)C(NC(=O)c1ccc(=O)[nH]c1)c1ccc(C)cc1` (stereo unspecified): the max response was -5.76% (inactive).
Consider `CN(c1ccccc1)S(=O)(=O)c1ccc(Cl)c(C(=O)NCCc2c[nH]c3ccccc23)c1`, for which the max response is -2.81% (inactive).
`COc1ccccc1CNS(=O)(=O)c1ccc(C)cc1`: the max response is 7.14% (inactive).
In the case of `CC(C)CNC(=O)C(=O)Nc1ccc(N(C)C)cc1`, the max response was 38.6% (active).
Regarding `CC(=O)N1c2ccc(S(=O)(=O)N(C)CC(=O)N(C)Cc3ccccc3)cc2CC1C` (stereo unspecified), the max response was -2.22% (inactive).
`CC(C)Oc1c(Br)cc(Br)cc1/C=N/NC(N)=S`: the max response is -0.405% (inactive).
In the case of `CC(C)c1ccccc1OCC(O)CN(CC(O)COc1cccc2ccccc12)C(C)C` (stereo unspecified), the max response was -5.17% (inactive).
As to `O=c1c2ccccc2nnn1CSc1nc2sc3c(c2c(=O)n1CC1CCCO1)CCC3` (stereo unspecified), the max response is -2.17% (inactive).
As for `C=C(C)C1CC=C(C)C(O)C1` (stereo unspecified), the max response is 7.86% (inactive).
For `COc1cccc(NC(=O)c2ccccc2N(Cc2ccccc2)S(C)(=O)=O)c1`, the max response is 1.56% (inactive).
Regarding `CC(=O)c1ccc(OC(=O)N2CCOCC2)cc1`, the max response was 11.8% (inactive).
On to `COC(=O)c1ccc(C(=O)OC)c(NC(=S)N2CCCCC2)c1`, for which the max response was 1.84% (inactive).
On to `CN(C)c1ccnc2sc(C(=O)c3ccccc3)c(N)c12`, for which the max response is 57.9% (active).
Consider `COc1ccc(NC(=O)C/C(C)=N/NC(=O)c2cnccn2)cc1Cl`, for which the max response is 53.7% (active).
Consider `N=c1n(CCc2ccccc2)c2ccccc2n1Cc1ccccc1F`, for which the max response was -8.79% (inactive).
`CC(C)(C)c1ccc(C(=O)CSc2ncn[nH]2)cc1`: the max response was 37.3% (active).
In the case of `O=C(Nc1ccc(CSc2ccccc2)cc1)c1ccc(CN2CCOCC2)cc1` it was -1.82% (inactive); in that of `COCCN(Cc1cc2cc3c(cc2nc1Cl)OCO3)C(=O)c1cccc(C)c1`, 5.64% (inactive).
On to `COC(=O)c1cc(NC(=O)c2nn(C)c(=O)c3ccccc23)cc(C(=O)OC)c1`, for which the max response was -2.61% (inactive).
As to `COc1ccccc1N1CCN(C(=O)c2ccc(NC3=NC4CS(=O)(=O)CC4S3)cc2)CC1` (stereo unspecified), the max response was 6.59% (inactive).
In the case of `Cc1coc2c(O)cc3c(c12)OC1(N2CCCCC2)C(=O)NCCCC31` (stereo unspecified) it was -0.492% (inactive); in that of `CC1CCC(C(C)C)C(=O)/C1=C\c1ccc(NC(=O)CCC(=O)O)cc1` (stereo unspecified), -5.07% (inactive); in that of `c1ccc(-c2noc(-c3cccs3)n2)nc1`, 17.4% (active).
Regarding `O=C(O)CCn1c(O)c(C=C2N=c3ccccc3=N2)sc1=S`, the max response was -1.81% (inactive).
On to `Cc1cc(NC(=O)CCC(=O)N(Cc2ccccc2)C(C(=O)NC2CCCC2)c2ccc(C)o2)no1` (stereo unspecified), for which the max response was -2.01% (inactive).
`Cc1cc(C)c2c3c(sc2n1)C(c1ccccc1)C(C#N)=C(N)O3` (stereo unspecified): the max response is -1.32% (inactive).
Consider `CN(CC(=O)Nc1ccc(Cl)cc1)C(=O)CNC(=O)c1ccc2ccccc2c1`, for which the max response is 24.6% (active).
For `O=S1(=O)CCO[C@H]2Cc3ccccc3[C@H]2N1Cc1ccccc1`, the max response was -1.34% (inactive).
Turning to `CC(=O)Nc1ccc(S(=O)(=O)N2CCC(NC(=O)c3ccccc3)CC2)cc1`, the max response was -2% (inactive).
In the case of `COc1cc(CN(C)Cc2nc3cc(C(F)(F)F)ccc3c(=O)[nH]2)ccc1OC(F)F` it was 1.37% (inactive); in that of `CC(C)(C)c1ccc(Oc2ccc(N)cc2)cc1`, -11.7% (inactive).
As for `COc1cccc(-c2nnc(SCCOc3ccc4c(C)cc(=O)oc4c3)o2)c1`, the max response is -1.4% (inactive).
On to `O=C(Oc1cccc(O)c1)C1CCCCC1`, for which the max response was 1.32% (inactive).
In the case of `Cc1cccc(OCC(=O)NCC(=O)N/N=C/c2ccc(N(C)C)cc2)c1` it was 1.69% (inactive).
Regarding `CC(C)CNS(=O)(=O)c1ccc(C(=O)Nc2ccc3c(c2)OCO3)cc1`, the max response is -0.729% (inactive).
As for `COc1cccc(CNS(=O)(=O)c2csc(C(N)=O)c2)c1`, the max response was -4.05% (inactive).
In the case of `O=C(Nc1nonc1-c1ccc(Cl)cc1)c1ccco1` it was 7.55% (inactive).
In the case of `COC(=O)c1c(C)c(C)nc(N)c1C#N` it was 5.15% (inactive); in that of `NC(=O)c1ccccc1N=Cc1ccc2ccccc2c1`, 38.3% (active).
As for `CC(C)c1nc(-c2ccccn2)no1`, the max response was 22.8% (active).
As for `CN(c1ccccc1)S(=O)(=O)c1cccc(NC(=O)Cc2c(F)cccc2Cl)c1`, the max response is 10.4% (inactive).
